The supplement of paper PMC6555819

Key:
Assay in all cases: PBM binding z-score (relative to random genomic background probes); higher = stronger binding; sequences stand for … in GC…GCGATTGACAGCGTAGAATGAAGG
[1] = test system: RARb homodimer (NR concentration 270 nM)
Summary of the method: (§1)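 Probes were double-stranded and carried 34-nt variable regions with direct-repeat seeds, single-nucleotide variants, half-site ablations and random human genomic background sequences, printed on custom Agilent 4×180K protein-binding microarrays. Arrays were incubated 1 h with ligand-free nuclear receptor dimers in PBS pH 7.4, 2% milk, 0.02% Triton X-100, 1 mM DTT, 0.2 mg/mL BSA and 0.4 mg/ml salmon testes DNA. Antibodies against each partner (one per run) detected binding, and scanned fluorescence was regression-normalized. Binding z-scores use the random background probes as reference.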

[2] = test system: RARg:RXRa (NR concentration 270 nM, RXRa partner concentration 90 nM)
Summary of the method: as §1

[3] = test system: RARg homodimer (NR concentration 270 nM)
Summary of the method: as §1

[4] = test system: RXRa DBDmut IVT, anti-RXR (DBD mutation: RXRa K156A/R161A, NR concentration 90 nM)
Summary of the method: as §1

[5] = test system: RXRa homodimer (NR concentration 180 nM)
Summary of the method: as §1

[6] = test system: THRa:RXRa (NR concentration 90 nM, RXRa partner concentration 90 nM)
Summary of the method: as §1

[7] = test system: THRa homodimer (NR concentration 90 nM)
Summary of the method: as §1

[8] = test system: VDR homodimer (NR concentration 270 nM)
Summary of the method: as §1

Sequence	PBM binding z-score [1]	PBM binding z-score [2]	PBM binding z-score [3]	PBM binding z-score [4]	PBM binding z-score [5]	PBM binding z-score [6]	PBM binding z-score [7]	PBM binding z-score [8]
AGTCAAAGATCACTAGGTAACGTAAGATTCAGCT	-0.307	0.422	0.489	-0.0538	0.356	0.378	-0.116	-0.051
CGAACGTGGGCATGAGTTGATAGCAAATGCCGAT	-0.844	-0.563	-0.218	0.0414	-0.376	-0.695	-1.12	-0.195
TAGCCTAGGTCATTGGGCCAGTCTAGTACGCATC	2.48	3.76	3.79	1.52	2.52	2.67	0.501	0.896
TAGCGTAGGTCATTGGGCCAGTATAGTACGCATC	2.8	3.98	4.08	0.868	3.6	2.08	-0.396	0.725
GTACCAAGGTGAATAGGTCGTTGCTGAGTAGGCG	1.71	2.56	1.13	-0.0766	1.53	1.8	0.155	-0.166
ATCTCTAGGTAAAGATAGTTCAGTGAATGCAAAT	0.887	0.422	0.748	-0.0413	0.163	0.71	0.0896	0.419
CGTCCAAGGTCAGCAGGTCAGTGACAGCGACGTG	5.12	6.43	7.03	2.63	5.26	3.87	2.43	2.08
